PubChem BioAssay (NCATS)
Values joined by “and” are separate entries in the source; they are usually repeats but may differ in a detail not shown here. Identical values can stand only once. Results filed as inconclusive are left out. Where a call stands in place of a potency, no number is given. A number with no mark means an inactive call. Active and inactive are the calls of the source. Calls follow the shape of the dose curve; as a rule, active = well fitted curve in the direction sought with a large enough effect; inconclusive = small, poorly fitted or top-dose-only effect, or another doubt; inactive = no such curve, though single readings can be large; an effect the other way counts as inactive or inconclusive.

Assays:
[1] = test system: TAB165; assay: qHTS profiling for inhibitors of Plasmodium falciparum proliferation (AID 504749); also: nearly all actives have a fitted effect of over 60% in size; conditions: P. falciparum in erythrocytes, SYBR Green DNA, 72 h; series mostly up to 28.7 µM
How it was run: (§1)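 SYBR Green fluorescence (ex 485 nm, em 535 nm) reports parasite DNA after 72 h compound exposure of infected red cells at 0.3% parasitemia, 2.5% hematocrit; signal normalized to 0.29 uM artemisinin and vehicle wells.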

[2] = test system: W2; assay: as above; conditions: P. falciparum in erythrocytes, SYBR Green DNA, 72 h; series mostly up to 28.7 µM
How it was run: as §1

[3] = test system: CRL-7250; assay: Cytotoxic Profiling of Annotated Libraries Using Quantitative High-Throughput Screening (AID 1296008); conditions: Five cell lines viability, CellTiter-Glo ATP luminescence, 48-72 h; max response: active compounds read low; also: nearly all actives have a fitted effect of over 60% in size
How it was run: (§2)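 Cells exposed to compounds for 48 or 72 hr at 37 degrees Celsius. Viability read as ATP-coupled luminescence with CellTiter-Glo after 10 min at room temperature.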

[4] = test system: HEK293; assay: as above; conditions: Five cell lines viability, CellTiter-Glo ATP luminescence, 48-72 h; max response: active compounds read low
How it was run: as §2

[5] = test system: HaCat; assay: as above; conditions: Five cell lines viability, CellTiter-Glo ATP luminescence, 48-72 h; max response: active compounds read low
How it was run: as §2

[6] = test system: KB-3-1; assay: as above; conditions: Five cell lines viability, CellTiter-Glo ATP luminescence, 48-72 h; max response: active compounds read low
How it was run: as §2

[7] = test system: NIH3T3; assay: as above; conditions: Five cell lines viability, CellTiter-Glo ATP luminescence, 48-72 h; max response: active compounds read low
How it was run: as §2

[8] = test system: HACAT; assay: qHTS assay to identify novel small-molecules to repurpose for Merkel cell carcinoma treatment (AID 1296009); conditions: MCC and control cell lines, CellTiter-Glo viability, 72 h; at 44.8 µM (top of the series) unless noted; also: nearly all actives have a fitted effect of over 60% in size
How it was run: (§3)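 CellTiter-Glo luminescence after 72 hr compound exposure at 37 degree celsius gave cell viability. Libraries NPC and MIPE were run as 8- and 11-point dose responses; RLUs normalized to DMSO (negative) and no-cell (cytotoxicity) controls.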

[9] = test system: MCC-13; assay: as above; conditions: MCC and control cell lines, CellTiter-Glo viability, 72 h; series mostly up to 46 µM
How it was run: as §3

[10] = test system: MCC-26; assay: as above; conditions: MCC and control cell lines, CellTiter-Glo viability, 72 h; series mostly up to 46 µM
How it was run: as §3

[11] = test system: MKL-1; assay: as above; conditions: MCC and control cell lines, CellTiter-Glo viability, 72 h; series mostly up to 46 µM
How it was run: as §3

[12] = test system: MKL-2; assay: as above; conditions: MCC and control cell lines, CellTiter-Glo viability, 72 h; series mostly up to 46 µM
How it was run: as §3

[13] = test system: NIH3T3; assay: as above; conditions: MCC and control cell lines, CellTiter-Glo viability, 72 h
How it was run: as §3

[14] = test system: UISO; assay: as above; conditions: MCC and control cell lines, CellTiter-Glo viability, 72 h; series mostly up to 46 µM
How it was run: as §3

[15] = test system: WaGa; assay: as above; conditions: MCC and control cell lines, CellTiter-Glo viability, 72 h; series mostly up to 46 µM
How it was run: as §3

[16] = test system: C33A; assay: Primary qHTS to identify gynecologic anti-cancer compounds using libraries of approved drugs and bioactive compounds (AID 1345084); conditions: Gynecologic cancer cell panel viability, ATPlite luminescence, 48 h; series mostly up to 57.5 µM; also: nearly all actives have a fitted effect of over 55% in size
How it was run: (§4)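 Cytotoxicity screen measuring ATP content by luciferase luminescence. Each compound is applied at five concentrations for 48 h at 37 C with 5% CO2.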

[17] = test system: CAOV3; assay: as above; conditions: Gynecologic cancer cell panel viability, ATPlite luminescence, 48 h; series mostly up to 57.5 µM
How it was run: as §4

[18] = test system: CASKI; assay: as above; conditions: Gynecologic cancer cell panel viability, ATPlite luminescence, 48 h; series mostly up to 57.5 µM
How it was run: as §4

[19] = test system: CRL-7250; assay: qHTS assay to identify novel small-molecules to repurpose for Merkel cell carcinoma treatment (AID 1296009); conditions: MCC and control cell lines, CellTiter-Glo viability, 72 h; series mostly up to 44.8 µM; also: nearly all actives have a fitted effect of over 60% in size
How it was run: as §3

[20] = at 44.8 µM (top of the series) unless noted
Potency is read from the fitted curve at half-maximal effect.

SMILES: Clc1cccc(N2CCNCC2)c1
- Potency [1]: inactive
- Potency [2]: 7.57 µM (active)
- max response [3]: 1.11%
- max response [4]: 1.3%
- outcome [5]: inactive
- max response [6]: 5.71%
- outcome [7]: inactive
- outcome [8]: inactive
- Potency [9]: inactive
- Potency [10]: inactive
- Potency [11]: inactive
- Potency [12]: inactive
- outcome [13, 20]: inactive
- Potency [14]: inactive
- Potency [15]: inactive
- Potency [16]: inactive
- Potency [17]: inactive
- Potency [18]: inactive

SMILES: CC[N+](CC)(CC)CC
- Potency [1]: inactive
- Potency [2]: inactive
- outcome [3]: inactive
- max response [4]: -5.65%
- max response [5]: -5.59%
- max response [6]: -7.23%
- outcome [7]: inactive
- outcome [19]: inactive
- Potency [9]: inactive
- Potency [10]: inactive
- Potency [11]: inactive
- Potency [12]: inactive
- outcome [13, 20]: inactive
- Potency [14]: inactive
- Potency [15]: inactive
- Potency [16]: inactive
- Potency [17]: inactive
- Potency [18]: inactive

SMILES: CCCC1CCCCN1 (stereo not given)
- Potency [1]: inactive
- Potency [2]: inactive
- max response [3]: -4.9%
- max response [4]: -7.03%
- outcome [5]: inactive
- max response [6]: -0.9%
- outcome [7]: inactive
- outcome [8]: inactive
- Potency [9]: inactive
- Potency [10]: inactive
- Potency [11]: inactive
- Potency [12]: inactive
- outcome [13, 20]: inactive
- Potency [14]: inactive
- Potency [15]: inactive
- Potency [16]: inactive
- Potency [17]: inactive
- Potency [18]: inactive

SMILES: O=P1(NCCCl)OCCCN1CCCl (stereo not given)
- Potency [1]: inactive
- max response [3]: -12.2%
- max response [4]: 3.55%
- outcome [5]: inactive
- max response [6]: 0.482% and 4.18%
- max response [7]: -11.2% and -20.7%
- outcome [8]: inactive
- Potency [9]: inactive
- Potency [10]: inactive
- Potency [11]: inactive
- Potency [12]: inactive
- Potency [14]: inactive
- Potency [15]: inactive
- Potency [16]: inactive
- Potency [17]: inactive
- Potency [18]: inactive

SMILES: CN(C)[C@@H]1C(=O)C(C(N)=O)=C(O)[C@@]2(O)C(=O)C3=C(O)c4c(O)cccc4[C@@](C)(O)[C@H]3C[C@@H]12
- max response [3]: -3.81%
- outcome [3]: inactive
- max response [4]: -12.7%
- max response [5]: -13.2% and 4.81%
- max response [6]: -1.95% and 4.68%
- max response [7]: -3.21% and -4.63%
- outcome [19]: inactive
- Potency [9]: inactive
- Potency [10]: inactive
- Potency [11]: inactive
- Potency [12]: inactive
- Potency [14]: inactive
- Potency [15]: inactive
- Potency [16]: inactive
- Potency [17]: inactive
- Potency [18]: inactive

SMILES: NCC(O)c1ccc(O)cc1 (stereo not given)
- Potency [1]: inactive
- max response [3]: 4.85%
- max response [4]: 4.81%
- max response [5]: -2.74%
- max response [6]: -4.37%
- max response [7]: -5.72%
- Potency [9]: inactive
- Potency [10]: inactive
- Potency [11]: inactive
- Potency [12]: inactive
- Potency [14]: inactive
- Potency [15]: inactive
- Potency [16]: inactive
- Potency [17]: inactive
- Potency [18]: inactive

SMILES: C[C@H]1O[C@@H](O[C@H]2[C@@H](O)C[C@H](O[C@H]3[C@@H](O)C[C@H](O[C@H]4CC[C@@]5(C)[C@H](CC[C@@H]6[C@@H]5CC[C@]5(C)[C@@H](C7=CC(=O)OC7)CC[C@]65O)C4)O[C@@H]3C)O[C@@H]2C)C[C@H](O)[C@@H]1O
- Potency [3]: 33.5 nM (active) and 48.5 nM (active)
- Potency [4]: 53.1 nM (active) and 61.1 nM (active)
- Potency [5]: 266 nM (active)
- Potency [6]: 73.1 nM (active) and 137 nM (active)
- max response [7]: -6.15%
- Potency [10]: 0.0422 µM (active)
- Potency [11]: 47.3 nM (active)
- Potency [12]: 0.0237 µM (active)
- Potency [15]: 21.1 nM (active)
- Potency [16]: 100 nM (active) and 89.1 nM (active)
- Potency [17]: 316 nM (active) and 282 nM (active)
- Potency [18]: 398 nM (active) and 794 nM (active)

SMILES: C[C@@H]1O[C@@H](O[C@H]2C[C@@H](O)[C@]3(CO)[C@H]4[C@H](O)C[C@]5(C)[C@@H](C6=CC(=O)OC6)CC[C@]5(O)[C@@H]4CC[C@]3(O)C2)[C@H](O)[C@H](O)[C@H]1O
- Potency [3]: 29.6 nM (active) and 84.1 nM (active) and 89.3 nM (active)
- Potency [4]: 46.9 nM (active) and 94.4 nM (active) and 70.9 nM (active)
- Potency [5]: 266 nM (active) and 142 nM (active)
- Potency [6]: 52.6 nM (active) and 46.1 nM (active) and 112 nM (active)
- outcome [7]: inactive
- Potency [10]: 0.235 µM (active)
- Potency [11]: 148 nM (active) and 119 nM (active)
- Potency [12]: 0.118 µM (active)
- outcome ([13]; at 17.4 µM (top of the series)): inactive
- outcome ([13]; at 44.8 µM (top of the series)): inactive
- Potency [14]: 83.3 nM (active) and 59.6 nM (active)
- Potency [15]: 66.2 nM (active) and 59.6 nM (active)
- Potency [16]: 100 nM (active) and 126 nM (active)
- Potency [17]: 251 nM (active) and 199 nM (active)
- Potency [18]: 562 nM (active) and 794 nM (active)

SMILES: Cc1cccc(C)c1NC1=NCCCS1
- Potency [2]: 4.26 µM (active)
- max response [3]: -7.18%
- max response [4]: -6.53%
- max response [5]: -7.27%
- max response [6]: -1.86%
- max response [7]: 1%
- Potency [9]: inactive
- Potency [10]: inactive
- Potency [11]: inactive
- Potency [12]: inactive
- Potency [14]: inactive
- Potency [15]: inactive
- Potency [16]: inactive
- Potency [17]: inactive
- Potency [18]: inactive

SMILES: CCC(C(N)=O)N1CCCC1=O (stereo not given)
- Potency [1]: inactive
- max response [3]: -0.833%
- outcome [5]: inactive
- max response [6]: -5.57%
- outcome [7]: inactive
- outcome [8]: inactive
- Potency [9]: inactive
- Potency [10]: inactive
- Potency [11]: inactive
- Potency [12]: inactive
- outcome [13, 20]: inactive
- Potency [14]: inactive
- Potency [15]: inactive
- Potency [16]: inactive
- Potency [17]: inactive
- Potency [18]: inactive

SMILES: Clc1ccc(CCC(Cn2ccnc2)Sc2c(Cl)cccc2Cl)cc1 (stereo not given)
- max response [3]: -0.661%
- Potency [4]: 26.4 µM (active)
- max response [6]: 1.06%
- max response [7]: -8.13% and -9.95%
- Potency [9]: inactive
- Potency [10]: inactive
- Potency [11]: inactive
- Potency [15]: inactive
- Potency [17]: inactive
- Potency [18]: inactive

SMILES: CCN(CC)CCOC(=O)C(O)(c1ccccc1)c1ccccc1
- Potency [1]: inactive
- max response [3]: -0.239%
- max response [4]: 3.4%
- max response [5]: -11%
- max response [6]: -1.34%
- outcome [7]: inactive
- Potency [9]: inactive
- Potency [10]: inactive
- Potency [11]: inactive
- Potency [12]: inactive
- outcome [13, 20]: inactive
- Potency [14]: inactive
- Potency [15]: inactive
- Potency [16]: inactive
- Potency [17]: inactive
- Potency [18]: inactive
